Bioassay records deposited in PubChem by National Center for Advancing Translational Sciences (NCATS).
Sampled rows, rich in hits. Any-hit rate of the full collection: about 8.5%.
Sfp inh – Sfp phosphopantetheinyl transferase inhibition; Q9F4F7; Biochemical Sfp PPTase activity, qHTS; Potency, µM, for the others: largest response in the series, negative = inhibition, hits mostly inhibitors; 3.5% of 310,000 active; AID 1490; active = well fitted curve in the direction sought with a large enough effect; inconclusive = small, poorly fitted or top-dose-only effect, or another doubt; inactive = no such curve, though single readings can be large; an effect the other way counts as inactive or inconclusive;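 note: the enzyme is Sfp with the accession as filed and its product quenches rhodamine fluorescence; potency is the fitted concentration of half-maximal effect; 0% = enzyme reaction without inhibitor and -100% = no enzyme wells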
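Fluorescence-quenching assay: 15 nM Sfp-PPTase preincubated 15 min at room temperature with compound, then 5 uM rhodamine-CoA and 12.5 uM BHQ-2-labelled YbbR peptide added. Fluorescence (ex 525/em 598 nm) read at start and after 30 min; difference gives rate.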
ALDH1A1 inh – blocks purified human ALDH1A1 activity. AID 1030. Potency, µM (highest dose often 75.3 µM), for inactives: at the top dose activity, negative = inhibition, actives largely listed as inhibitors. Purified ALDH1A1, NADH fluorescence, propionaldehyde substrate. 7.3% of 220,000 active;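 note: potency is the fitted concentration of half-maximal effect; plate controls were no enzyme wells and a reference inhibitor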
Target sequence (P00352 whole entry, looked up): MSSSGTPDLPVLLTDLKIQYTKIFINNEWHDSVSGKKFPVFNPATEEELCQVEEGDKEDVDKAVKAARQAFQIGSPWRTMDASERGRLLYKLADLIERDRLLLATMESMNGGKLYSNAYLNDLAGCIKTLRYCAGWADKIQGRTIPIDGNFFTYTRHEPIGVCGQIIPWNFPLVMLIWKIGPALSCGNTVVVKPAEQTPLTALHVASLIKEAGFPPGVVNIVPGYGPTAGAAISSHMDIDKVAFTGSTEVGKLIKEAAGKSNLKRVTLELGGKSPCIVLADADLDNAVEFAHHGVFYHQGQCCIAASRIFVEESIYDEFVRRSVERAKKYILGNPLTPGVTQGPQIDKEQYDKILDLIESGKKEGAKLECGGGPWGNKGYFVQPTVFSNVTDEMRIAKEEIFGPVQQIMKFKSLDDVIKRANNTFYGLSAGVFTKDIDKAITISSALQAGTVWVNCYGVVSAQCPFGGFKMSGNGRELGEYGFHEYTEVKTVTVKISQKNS
FBPA coupling cs – counter-screen for Giardia aldolase inhibitors: coupling enzyme system; coupling enzyme system counterscreen, AmpLite Red fluorescence; activity change, negative = inhibition, % at 58.2 µM, hits read low; 0.67% of 290,000 active; in the data active = activity change below about -30%
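Final compound at 57.5 uM, incubated 10 min at RT with coupling enzyme reagent (glyceraldehyde-3-phosphate), then 20 min with substrate and AmpLite Red detection. Fluorescence read at 525/598 nm; tests interference with the coupling assay, not aldolase inhibition.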
KDM4E inh – blocks human JMJD2E demethylase activity. B2RXH2. JMJD2E catalytic domain, FDH-coupled NADH fluorescence (FDH is formaldehyde dehydrogenase). Potency, µM (doses to about 57.1 µM), inactives show top-dose activity change, negative = inhibition, actives largely listed as inhibitors. 1.6% of 230,000 active. AID 2147;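 note: potency is the fitted concentration of half-maximal effect; 0% = wells with enzyme and -100% = buffer wells without enzyme; nearly all actives have a fitted effect of over 50% in size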
NPSR antag – neuropeptide S receptor (human) antagonism, cAMP. Q6W5P4. CHO-NPSR cells, cAMP TR-FRET, antagonist mode. Potency, µM (titrated, usually from 38.3 µM), inactives show at the top dose activity change, negative = inhibition, actives largely listed as inhibitors. 1% of 220,000 active. AID 1461; active = well fitted curve in the direction sought with a large enough effect; inconclusive = small, poorly fitted or top-dose-only effect, or another doubt; inactive = no such curve, though single readings can be large; an effect the other way counts as inactive or inconclusive; note: potency is the fitted concentration of half-maximal effect; nearly all actives have a fitted effect of over 50% in size
GoLoco inh red – RGS12 GoLoco-Gai1 interaction inhibition; Gai1:RGS12 GoLoco peptide FP, rhodamine, 10 min; Potency, µM (series often up to 61.6 µM), for the others: at the highest dose activity, negative = inhibition, actives largely listed as inhibitors; 0.44% of 230,000 active; active = well fitted inhibition curve with a large enough effect, not every such curve was filed as active; inactive = no such curve, though single readings can be large or run the other way; note: potency is the fitted concentration of half-maximal effect; nearly all actives have a fitted effect of over 30% in size
* marks the source's active call; other numbers are inactive results; ? = inconclusive; / = no result shown; ! = not confirmed by another sample; [ ] = remark or other dose. Unless noted, calls come from the whole dose curve; as a rule, active = well fitted inhibition curve with a large enough effect (not every such curve was filed as active); inconclusive = small, poorly fitted or top-dose-only effect, or another doubt; inactive = no such curve, though single readings can be large or run the other way. Unless noted, % is set by controls: 0 for no effect and ±100 for the full control effect.

SMILES	Sfp inh	ALDH1A1 inh	FBPA coupling cs	KDM4E inh	NPSR antag	GoLoco inh red
O=C(NCC1CCCO1)c1ccc(Cl)c(S(=O)(=O)N2CCCCC2)c1 (stereo unspecified)	11%	/	-2	/	/	/
O=C(CSc1ccc2ccccc2n1)c1ccccc1	-20%	/	-1	-3%	-16%	3%
CC(C)[C@H](NC(=O)[C@H](CC(=O)O)NC(=O)CNC(=O)[C@@H](N)CCCN=C(N)N)C(=O)O	9%	/	0	/	/	/
N=C(N)N1Cc2ccccc2C(O)C1 (stereo unspecified)	-4%	/	-1	/	/	/
O=c1c2ccccc2[nH]c(=S)n1-c1cccc(S(=O)(=O)N2CCCC2)c1	24%	-3%	-4	6%	?	/
CC1(C)CC(=O)c2sc(NC(=O)c3ccc4ncsc4c3)nc2C1	50µM*	3.5µM*	3	-18%	-25%[46.1 µM]	-1%
Cc1ccc(CNc2nc(-c3cccnc3)nc3ccccc23)cc1	89µM*	/	1	/	/	/
CC(=O)c1ccc(NC(=S)Nc2ccc3cn[nH]c3c2)cc1	32µM*	?	-5	?	-1%	12%
Cc1ccccc1CS(=O)(=O)CCC(=O)NCCCN1CCN(c2ccccc2F)CC1	9%	9%	3	0%	11%[46.1 µM]	0%
CCCn1c(C)nc2c(NCCN3CCCCC3)nc(C)nc21	37%	6%	-1	14%	/	5%
O=C(c1ccc(Br)cc1)c1sc(N2CCOCC2)nc1-c1ccccc1	-2%	?	-8	-10%	-55%	-6%
COc1ccc(S(=O)(=O)Cc2ccc(C(=O)NC3CCCCC3)o2)cc1	10%	/	/	/	/	/
COc1ccc(CCNC(=O)CCN2C(=O)c3cccc4cccc(c34)C2=O)cc1OC	5%	5%	0	-2%	-2%	7%
COc1cc2c(cc1OC)C(c1ccccc1[N+](=O)[O-])N(C(C)=O)CC2 (stereo unspecified)	45µM*	/	2	/	/	/
COc1ccc(NC(=O)COC(=O)CCCc2c[nH]c3ccccc23)cc1	0%	8.9µM*	1	13%	7%[46.1 µM]	19%
CCC(=O)Nc1sc2c(c1C#N)CC(C)(CC)OC2 (stereo unspecified)	56µM*	-7%	1	-1%	-6%[46.1 µM]	-7%
CCn1c(SCC(=O)Nc2sc3c(c2C(N)=O)CCC(C)C3)nnc1-c1ccco1 (stereo unspecified)	5%	22µM*	3	-27%	-13%[46.1 µM]	96%
CC[C@@H]1CC=C[C@H]2[C@H]1C(=O)N(Cc1ccccc1)[C@H]2c1ccc2ccccc2c1	-3%	/	0	2%	-56%	0%
Cc1ccc(CNC(=O)C2CCCN(S(=O)(=O)c3ccc(F)cc3)C2)cc1 (stereo unspecified)	-1%	/	/	/	/	/
CNC(=O)[C@H]1O[C@@H](n2cnc3c(N)ncnc32)[C@H](O)[C@H]1O	/	-4%	/	-1%	-13%[46.1 µM]	2%
Cc1c(C(=O)OCC(=O)NCc2ccc3c(c2)OCO3)cccc1[N+](=O)[O-]	-17%	7.9µM*	-4	-8%	11%	-9%
O=c1nc2ccccc2c(NS(=O)(=O)c2ccccc2)n1-c1ccccc1	4%	0.89µM*	-1	1%	23%[46.1 µM]	7%
COc1ccccc1N(C)S(=O)(=O)c1ccc(Cl)c(C(=O)NNC(=O)c2ccccc2O)c1	56µM*	/	/	/	/	/
Cc1cc([N+](=O)[O-])nn1CC(=O)N/N=C/c1ccc(O)cc1O	29%	/	2	13µM*	-10%	7%
O=C(COc1cccc(Cl)c1)Nc1cc(S(=O)(=O)N2CCOCC2)ccc1N1CCOCC1	1%	/	2	5%	-17%	9%
SMILES	Sfp inh	ALDH1A1 inh	FBPA coupling cs	KDM4E inh	NPSR antag	GoLoco inh red
Cc1cc(N2CCN(Cc3cn(C)nc3-c3ccccc3F)CC2)cc(C)n1	11%	?	2	-7%	16%	11%
O=C(NCc1n[nH]c(=S)n1Cc1ccccc1)c1ccccc1	-13%	-4%	4	-9%	4%	6%
COc1ccc(Oc2nnnn2-c2ccccc2)cc1	22%	7.9µM*	0	5%	-9%[46.1 µM]	-6%
O=C(c1cccc2nc3ccccc3nc12)N1CCOCC1	13%	/	0	0%	-6%	-4%
Cc1ccc(S(=O)(=O)NC2=NCN(C(C)C)CN2)cc1	15%	/	3	/	/	/
Cc1cc(C)cc(NC(=O)CSc2nnc(CN3CCOCC3)n2C)c1	-7%	1%	-1	7%	14%	2%
CCOc1ccc2cc(C#N)c(SCC(=O)NC(C)CC)nc2c1 (stereo unspecified)	5%	7%	1	-29%	6.3µM*	20%
CC(C)OCCCn1c(=NC(=O)c2ccncc2)c(C#N)cc2c(=O)n3ccccc3nc21	10%	6%	-1	-2%	-22%[46.1 µM]	/
COC(=O)c1c(NC(=O)Cc2ccccc2)sc2c1C(C(=O)OC)CC2 (stereo unspecified)	79µM*	?	3	10%	-17%	1%
CN(C)c1ccc(C(CNC(=O)Cc2cccc3ccccc23)N(C)C)cc1 (stereo unspecified)	2%	/	0	/	/	/
O=[N+]([O-])c1ccc2c(c1)[nH]c(=S)n2-c1ccccc1	-99%	4µM*	-5	6%	-6%	0%
Cc1ccc(C(=O)N2CCCC(C(=O)Nc3cccc(-c4ccc(F)cc4)c3)C2)cn1 (stereo unspecified)	5%	/	-1	/	/	/
CCc1cc(N2CCOCC2)cc2c1[nH]c1ccccc12	50µM*	?	-43*	?	-9%[46.1 µM]	-3%
O=C1NC(=S)N/C1=C\c1cccc([N+](=O)[O-])c1	56µM*	?	4	3%	9%[46.1 µM]	8%
COc1cccc(NC(=O)Cc2nc(-c3ccccc3)sc2-c2ccc(C)cc2)c1	-4%	25µM*	-1	8%	-30%	72%
O=C(NCc1ccco1)C1CCCN(S(=O)(=O)c2cccc3cccnc23)C1 (stereo unspecified)	?	25µM*	4	0%	5%[46.1 µM]	-1%
Cc1nc2sccn2c(=O)c1CCN1CCC(=C(c2ccc(F)cc2)c2ccc(F)cc2)CC1	56µM*!	-6%	-8	-12%	?	9%
COc1cc2c(c3oc(-c4ccccc4)cc(=O)c13)C=CC(C)(C)O2	?	10µM*	4	-13%	28%	7%
